Screening data (PubChem)
Only some compounds are listed: those with a hit (about 9.9% of all), similar ones and a draw of the others.
MCF10A rereplic = A quantitative high throughput screen for small molecules that induce DNA re-replication in MCF 10a normal breast cells. MCF 10A DNA re-replication, Hoechst nuclear intensity, 48 h. 350,000 tested, 2.9% active. Potency, µM (highest dose often 46.1 µM), inactives show at the highest dose activity, positive = re-replication, usual class: activators; also: potency is read from the fitted curve at half-maximal effect; % of control where 0% means no effect; nearly all actives have a fitted effect of over 50% in size
KB-3-1 cytotox = qHTS assay for MDR1-selective chemotherapeutics: Primary screen using the parental adenocarcinoma cell KB-3-1. AID 1347075, 2019. 400,000 tested, 1.4% active. KB-3-1 viability, CellTiter-Glo ATP luminescence, 72 h. Potency, µM (doses to about 46.1 µM), hits mostly cytotoxic; also: potency is read from the fitted curve at half-maximal effect; % is scaled to controls: 0 for no effect and ±100 for the full control effect; nearly all actives have a fitted effect of over 60% in size
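Cytotoxicity measured as CellTiter-Glo luminescence after 72 h at 37 C. Compound titrations were pinned onto drug-naive KB-3-1 parental adenocarcinoma cells grown in DMEM with 10% FBS, and normalized data fitted to concentration-response curves.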
SW480 rerep = A quantitative high throughput screen for small molecules that induce DNA re-replication in SW480 colon adenocarcinoma cells. AID 624297, 2012. SW480 DNA re-replication, Hoechst DNA content imaging, 48 h. Potency, µM (highest dose often 46.1 µM), for inactives: at the top dose re-replication activation, actives largely listed as activators. 340,000 tested, 1.8% active; also: potency is read from the fitted curve at half-maximal effect; % of control where 0% means no effect; nearly all actives have a fitted effect of over 55% in size
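Image-based read-out: total Hoechst fluorescence of nuclei (405 nm excitation, 500-530 nm emission), with hits raising the fraction of high-intensity nuclei. SW480 colon cells incubated 48 hr with compounds at 37 C.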
IL1B secr inh = qHTS for Inhibitors of Inflammasome Signaling: IL-1-beta AlphaLISA Primary Screen; THP-1 LPS/ATP IL-1B secretion, AlphaLISA, 16 h; active compounds read low; activity change, % at 57.5 µM; 360,000 tested, 4.7% active; in the data active = activity change below about -50%; inconclusive = mostly about -30% to -49%; also: % is scaled to controls: 0 for no effect and ±100 for the full control effect
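THP-1 cells pretreated 1 hr with compounds (up to 57.5 uM final), then stimulated with LPS (250 ng/mL final) plus ATP (1.25 mM final); secreted IL-1B measured by AlphaLISA after 16 hr, decreased signal indicating inhibition.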
KB-V1 MDR tox = qHTS assay for MDR1-selective chemotherapeutics: Primary screen using the drug-selected MDR subline cells KB-V1 | AID 1347076, 2019 | KB-V1 MDR cells viability, CellTiter-Glo, 72 h | 400,000 tested, 3.4% active | Potency, µM (series often up to 46.1 µM), hits mostly cytotoxic; also: potency is read from the fitted curve at half-maximal effect; % is scaled to controls: 0 for no effect and ±100 for the full control effect; nearly all actives have a fitted effect of over 60% in size
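In this primary screen, KB-V1 cells overexpressing P-gp are incubated with library compounds (lowest to highest concentration) for 72 h at 37 degrees C before a luminescent ATP viability read.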
The depositor's hits bear a star; [ ] = remark or other dose. Unless noted, calls follow the shape of the dose curve; as a rule, active = well fitted curve in the direction sought with a large enough effect; inconclusive = small, poorly fitted or top-dose-only effect, or another doubt; inactive = no such curve, though single readings can be large; an effect the other way counts as inactive or inconclusive.

For CCOc1ccc(NC(=O)CSc2nc(=O)n(CCCN3CCOCC3)c3c2CCC3)cc1 the results were MCF10A rereplic 4%, KB-3-1 cytotox inactive, SW480 rerep -3%, IL1B secr inh -4 and KB-V1 MDR tox inactive.
`CC1CN(C(=O)COC(=O)c2cnc(Cl)c(Cl)c2)CC(C)O1` (stereo not given) gave MCF10A rereplic inconclusive, SW480 rerep -3% and IL1B secr inh -72*.
`CN(c1ccccc1)S(=O)(=O)c1cccc(NC(=O)CSc2nncn2C)c1` gave MCF10A rereplic -5%, KB-3-1 cytotox inactive, SW480 rerep -8%, IL1B secr inh 8 and KB-V1 MDR tox inactive.
For O=c1c2cc(F)ccc2sn1-c1ccccc1Cl the results were KB-3-1 cytotox inconclusive, IL1B secr inh -105* and KB-V1 MDR tox inactive.
CCN(Cc1ccccc1)C(=O)COC(=O)c1cc(=O)[nH]c2ccccc12 was read as MCF10A rereplic -2%, KB-3-1 cytotox inactive, SW480 rerep -2%, IL1B secr inh 6 and KB-V1 MDR tox inactive.
`COc1ccccc1/C=C/C(=O)NCCc1ccccn1` gave MCF10A rereplic 8%, KB-3-1 cytotox inactive, SW480 rerep -8%, IL1B secr inh 4 and KB-V1 MDR tox inactive.
Screening CC(C)(C)c1nnc(NC(=O)C2CCN(C(=O)c3ccccc3)CC2)s1 returned KB-3-1 cytotox inactive and KB-V1 MDR tox inactive.
Screening O=C(c1cc(-c2ccncc2)nc2ccc(Cl)cc12)N1CCN(Cc2ccc3c(c2)OCO3)CC1 returned MCF10A rereplic -2%, KB-3-1 cytotox inactive, SW480 rerep inconclusive, IL1B secr inh -83* and KB-V1 MDR tox inconclusive.
For CCC1Nc2ncnc(N3CCc4ccccc4C3)c2N(Cc2ccc(Br)cc2)C1=O (stereo not given) the results were KB-3-1 cytotox inconclusive, IL1B secr inh -95* and KB-V1 MDR tox inconclusive.
For CCN(CC)S(=O)(=O)c1cccc(NC(=O)c2ccc(-n3nc(C)cc3C)cc2)c1 the results were MCF10A rereplic 5%, KB-3-1 cytotox inconclusive, SW480 rerep -25%, IL1B secr inh inconclusive and KB-V1 MDR tox 2.9µM*.
C[C@@H](NC(=O)c1[nH]cnc1C(=O)Nc1cccc(Cl)c1)c1ccccc1 was read as MCF10A rereplic 12µM*, KB-3-1 cytotox inactive, SW480 rerep -7%[9.22 µM], IL1B secr inh 6 and KB-V1 MDR tox inactive.
`COc1cccc(CNC(=O)c2ccc3nc(-c4ccc(F)cc4)c(-c4ccc(F)cc4)nc3c2)c1` gave KB-3-1 cytotox inactive and KB-V1 MDR tox inactive.
COc1ccccc1N1CCN(C(=O)C2CC2)CC1 was read as MCF10A rereplic inconclusive, KB-3-1 cytotox inactive, SW480 rerep 12%, IL1B secr inh 9 and KB-V1 MDR tox inactive.
O=C(c1cc(-c2ccccc2)n[nH]1)N1CCc2c([nH]c3ccccc23)C1c1ccccn1 (stereo not given) was read as MCF10A rereplic inconclusive, KB-3-1 cytotox inconclusive, SW480 rerep inconclusive, IL1B secr inh -65* and KB-V1 MDR tox inactive.
`CC(=O)Oc1ccc(C(=O)Nc2cc(NC(=O)c3ccc(OC(C)=O)cc3)cc(C(=O)NC(C)(C)C)c2)cc1` gave MCF10A rereplic 8%, KB-3-1 cytotox inconclusive, SW480 rerep 1%, IL1B secr inh -64* and KB-V1 MDR tox inactive.
For COCCn1c(SCC(=O)N2CCOCC2)nnc1-c1ccncc1 the results were MCF10A rereplic -9%, KB-3-1 cytotox inactive, SW480 rerep -21%, IL1B secr inh 9 and KB-V1 MDR tox inactive.
`Cc1ccc(NC2Sc3ccccc3NC2=O)cc1Cl` (stereo not given) gave MCF10A rereplic inconclusive, KB-3-1 cytotox inactive, SW480 rerep inconclusive, IL1B secr inh -26 and KB-V1 MDR tox inconclusive.
COc1ccccc1NC(=O)Nc1ccc(F)c(F)c1 was read as MCF10A rereplic 1%, KB-3-1 cytotox inactive, SW480 rerep 10%, IL1B secr inh -15 and KB-V1 MDR tox inactive.
For CN1CCN(C(=O)C2=C[C@@H](C3CC3)C[C@@H](OCc3ccc(CO)cc3)O2)CC1 the results were MCF10A rereplic 98%, KB-3-1 cytotox inactive, SW480 rerep -16%, IL1B secr inh -7 and KB-V1 MDR tox inconclusive.
`N#CCCC1CCCC=C1N(Cc1ccccc1)C(=O)C(Cl)Cl` (stereo not given) gave MCF10A rereplic 10µM*, KB-3-1 cytotox inactive, SW480 rerep 4% and KB-V1 MDR tox inconclusive.
For CC1CCN(S(=O)(=O)c2ccc(NC(=O)CNC3CCCCC3)cc2)CC1 the results were MCF10A rereplic 26%, KB-3-1 cytotox inactive, SW480 rerep inconclusive, IL1B secr inh -87* and KB-V1 MDR tox inconclusive.
CCn1c(SCC(=O)N(C(C)C)C(C)C)nnc1-c1cc2ccccc2cc1O was read as MCF10A rereplic 3%, KB-3-1 cytotox inconclusive, SW480 rerep -15%, IL1B secr inh -9 and KB-V1 MDR tox 3.7µM*.
For Cc1ccc(-c2csc(NC(=O)CSC3=NCCS3)n2)cc1 the results were MCF10A rereplic 16%, KB-3-1 cytotox inactive, SW480 rerep -12%, IL1B secr inh inconclusive and KB-V1 MDR tox inactive.
Screening CC(NCCC(Cc1ccccc1)c1ccco1)c1ccccc1 (stereo not given) returned MCF10A rereplic 0%, KB-3-1 cytotox inactive, SW480 rerep -1%, IL1B secr inh -59* and KB-V1 MDR tox inactive.
Screening O=C(Cn1cnc2ccccc2c1=O)c1ccc(OC(F)F)cc1 returned MCF10A rereplic 9%, KB-3-1 cytotox inactive, SW480 rerep -4%, IL1B secr inh -1 and KB-V1 MDR tox inactive.
Screening COc1ccccc1N1CCN(C2=Nc3cccc4cccc2c34)CC1 returned MCF10A rereplic -2%, KB-3-1 cytotox inconclusive, SW480 rerep inconclusive, IL1B secr inh -56* and KB-V1 MDR tox inactive.
`CCOc1ccc2[nH]c(C(=O)N/N=C/c3cc(OC)c(OC)c(OC)c3)cc2c1` gave MCF10A rereplic inconclusive, KB-3-1 cytotox inactive, SW480 rerep -6%, IL1B secr inh -79* and KB-V1 MDR tox inactive.
